The supplement of paper PMC10849652
The full data set covers some 7,900 targets. This sample favours those with a hit. About 0.6% of all pairs of compound and target were hits.

Assays:
Test in all cases: log2 fold change, soluble protein after heating vs DMSO (PISA); higher = thermal stabilisation; K562 cells, 10 uM, 30 min; active = over 0.2 and 3.5 SD of the protein, either way, in both replicates (recomputed)
[1] = compound: C#Cc1cccc(Nc2ncnc3cc(OCCOC)c(OCCOC)cc23)c1 [erlotinib]
Summary of the method: (§1)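 K562 cells at 2×10^6 cells/mL were treated with 10 μM compound for 30 min. Aliquots were heated for 3 min across 48°C-58°C, pooled, and extracted in PBS with 0.5% NP-40 at 4°C; soluble protein was the supernatant after 21,000xg for 90 min. Soluble protein was quantified by TMTpro 16plex LC-MS/MS with channel sums equalised, and reported as log2 fold change in thermal stability against DMSO controls, with values from duplicates.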

[2] = compound: C/C(=N\NC(=O)C1=CC(=CC=C1)S(=O)(=O)N2CCOCC2)/C3=C(C=CC(=C3)Cl)O
Summary of the method: as §1

[3] = compound: C1=CC(=C(C=C1Cl)C2=NC3=NC=CN=C3C(=N2)NC4=CC=NC=C4)F
Summary of the method: as §1

[4] = compound: C1=CC(=CC=C1C2=NC3=C(N2)C=C(C=C3)C(=O)N)OC4=CC=C(C=C4)Cl
Summary of the method: as §1

[5] = compound: C1=CC2=C(C=CC(=C2)/C=C\3/C(=O)NC(=NCC4=CC=CS4)S3)N=C1
Summary of the method: as §1

[6] = compound: C1=CC2=NC=CN=C2C=C1/C=C/3\C(=O)NC(=O)S3
Summary of the method: as §1

[7] = compound: C1=CC=C(C=C1)C2=NC(=C(N2)C3=CC=NC=C3)C4=CC(=C(C=C4)Cl)O
Summary of the method: as §1

[8] = compound: C1=CC=C2C(=C1)C3=NNC4=CC=CC(=C43)C2=O
Summary of the method: as §1

[9] = compound: C1CCN(C1)C(=O)NC2=CC=CC(=C2)NC3=NC=C(C(=N3)NCCC4=CN=CN4)Br
Summary of the method: as §1

[10] = compound: C1CN(CCC1(CC2=CC=C(C=C2)Cl)N)C3=NC=NC4=C3C=CN4
Summary of the method: as §1

[11] = compound: C1COCCN1CCN2C3=CC=CC=C3N=C2NC(=O)C4=CC(=CC=C4)[N+](=O)[O-] [IRAK-1-4 Inhibitor I]
Summary of the method: as §1

[12] = compound: C=CC(=O)N1CCC[C@@H](n2nc(-c3ccc(Oc4ccccc4)cc3)c3c(N)ncnc32)C1 [ibrutinib]
Summary of the method: as §1

[13] = compound: CC(=O)c1cnc2ccc(-c3cc(Cl)c(O)c(Cl)c3)nc2c1N[C@H]1CC[C@H](CN(C)C)CC1
Summary of the method: as §1

[14] = compound: CC(C)(C)Cn1c(N)nc2ccc(-c3[nH]c(C(C)(C)C)nc3-c3ccc(F)cc3)nc21 [ralimetinib]
Summary of the method: as §1

[15] = compound: CC(C)(O)CC(=O)NCCn1ccc2ncnc(Nc3ccc(Oc4cccc(C(F)(F)F)c4)c(Cl)c3)c21
Summary of the method: as §1

[16] = compound: CC(C)C1=C2N=C(C=C(N2N=C1)NCC3=CC=CC=C3)NCCCCCCN
Summary of the method: as §1

[17] = compound: CC(C)C[C@@H](C=O)NC(=O)[C@H](CC(C)C)NC(=O)[C@H](CC(C)C)NC(=O)OCc1ccccc1
Summary of the method: as §1

[18] = compound: CC(C)N(C[C@H]1O[C@@H](n2cnc3c(N)ncnc32)[C@H](O)[C@@H]1O)[C@H]1C[C@@H](CCc2nc3cc(C(C)(C)C)ccc3[nH]2)C1 [pinometostat]
Summary of the method: as §1

[19] = compound: CC1=C(C(CC(=O)N1)C2=CC=C(C=C2)C(F)(F)F)C(=O)NC3=C(C=C4C(=C3)C=NN4)F
Summary of the method: as §1

[20] = compound: CC1=C(C2=C(C=C1)C(=O)C3=CC=CC=C3N2CCCN)C
Summary of the method: as §1

Measured: log2 fold change

HNRNPUL2 (UniProt Q1KMD3)
UniProt Q1KMD3, sequence (Q1KMD3 whole entry, looked up): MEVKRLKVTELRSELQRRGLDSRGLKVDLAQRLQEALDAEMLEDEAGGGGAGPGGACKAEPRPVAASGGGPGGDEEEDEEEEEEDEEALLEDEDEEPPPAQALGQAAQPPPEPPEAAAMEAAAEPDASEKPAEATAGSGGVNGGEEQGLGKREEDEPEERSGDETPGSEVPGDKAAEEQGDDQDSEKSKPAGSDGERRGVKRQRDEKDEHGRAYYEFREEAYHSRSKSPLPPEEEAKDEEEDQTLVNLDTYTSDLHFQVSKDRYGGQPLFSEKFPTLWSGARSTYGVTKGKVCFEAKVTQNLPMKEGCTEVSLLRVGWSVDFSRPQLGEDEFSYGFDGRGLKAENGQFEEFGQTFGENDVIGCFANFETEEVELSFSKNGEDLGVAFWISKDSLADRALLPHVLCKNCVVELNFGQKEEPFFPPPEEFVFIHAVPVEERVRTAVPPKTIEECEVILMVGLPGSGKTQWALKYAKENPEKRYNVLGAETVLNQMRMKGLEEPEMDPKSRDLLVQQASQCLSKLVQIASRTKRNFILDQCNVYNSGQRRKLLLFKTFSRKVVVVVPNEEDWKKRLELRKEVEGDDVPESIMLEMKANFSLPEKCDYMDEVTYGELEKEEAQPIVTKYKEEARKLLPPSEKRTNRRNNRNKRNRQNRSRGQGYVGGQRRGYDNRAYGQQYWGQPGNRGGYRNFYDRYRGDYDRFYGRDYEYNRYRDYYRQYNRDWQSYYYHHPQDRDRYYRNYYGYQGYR
inactive: [1] -0.054 | [2] -0.08 | [3] -0.138 | [4] -0.015 | [5] -0.057 | [6] 0.012 | [7] -0.056 | [8] -0.014 | [9] 0.011 | [10] -0.102 | [11] -0.033 | [12] -0.022 | [13] -0.014 | [14] -0.033 | [15] 0.024 | [16] 0.117 | [17] 0.054 | [18] 0.107 | [19] -0.009 | [20] 0.023

GLS (UniProt O94925)
inactive: [1] 0.003 | [2] 0.105 | [3] 0.174 | [4] -0.107 | [5] -0.043 | [6] 0.14 | [7] 0.034 | [8] -0.023 | [9] -0.091 | [10] -0.03 | [11] 0.051 | [12] -0.096 | [13] 0.002 | [14] -0.071 | [15] -0.14 | [16] 0.004 | [17] 0.032 | [18] -0.037 | [19] 0.008 | [20] 0.002

IDI1 isoform 2 (UniProt Q13907)
active: [2] -0.313
inactive: [1] 0.004 | [3] 0.03 | [4] -0.012 | [5] -0.033 | [6] -0.004 | [7] -0.038 | [8] 0.034 | [9] -0.02 | [10] 0.002 | [11] 0.052 | [12] 0.034 | [13] -0.01 | [14] -0.04 | [15] 0.1 | [16] 0.077 | [17] -0.002 | [18] -0.012 | [19] 0.04 | [20] -0.099

GPD1 (UniProt P21695)
inactive: [1] 0.55 | [2] -0.084 | [3] -0.075 | [4] -0.305 | [5] 0.129 | [6] -0.149 | [7] -0.003 | [8] -0.047 | [9] -0.043 | [10] 0.032 | [12] 0.059 | [13] -0.066 | [14] -0.141 | [15] 0.079 | [16] 0.268 | [17] -0.051 | [19] 0.096 | [20] 0.009

GLIPR2 (UniProt Q9H4G4)
UniProt Q9H4G4, sequence (Q9H4G4 whole entry, looked up): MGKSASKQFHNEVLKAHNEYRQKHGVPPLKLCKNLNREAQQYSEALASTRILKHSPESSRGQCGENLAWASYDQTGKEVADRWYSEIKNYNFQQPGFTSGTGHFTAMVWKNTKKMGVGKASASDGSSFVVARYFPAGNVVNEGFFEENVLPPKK
active: [16] -0.35
inactive: [1] 0.039 | [2] 0.054 | [3] -0.035 | [4] 0.15 | [5] 0.023 | [6] -0.019 | [7] -0.062 | [8] -0.028 | [9] 0.045 | [10] -0.058 | [11] 0.038 | [12] -0.047 | [13] -0.01 | [14] 0.04 | [15] 0.06 | [17] 0.012 | [18] 0.03 | [20] 0.061

HP1BP3 (UniProt Q5SSJ5)
UniProt Q5SSJ5, sequence (Q5SSJ5 whole entry, looked up): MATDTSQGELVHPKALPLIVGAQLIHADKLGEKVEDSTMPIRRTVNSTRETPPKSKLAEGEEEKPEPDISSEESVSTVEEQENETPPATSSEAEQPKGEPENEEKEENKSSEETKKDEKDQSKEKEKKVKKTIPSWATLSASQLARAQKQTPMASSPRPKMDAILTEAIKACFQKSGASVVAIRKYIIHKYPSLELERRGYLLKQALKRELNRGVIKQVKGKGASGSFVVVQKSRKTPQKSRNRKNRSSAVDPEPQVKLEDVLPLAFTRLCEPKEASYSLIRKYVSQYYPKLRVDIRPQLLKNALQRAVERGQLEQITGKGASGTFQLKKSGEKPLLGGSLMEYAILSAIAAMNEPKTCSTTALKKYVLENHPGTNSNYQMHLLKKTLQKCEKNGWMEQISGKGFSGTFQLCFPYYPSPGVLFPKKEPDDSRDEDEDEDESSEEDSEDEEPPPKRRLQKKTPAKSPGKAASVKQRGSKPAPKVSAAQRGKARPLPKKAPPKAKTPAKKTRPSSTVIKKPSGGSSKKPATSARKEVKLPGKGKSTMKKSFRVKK
inactive: [1] 0.071 | [2] -0.035 | [3] -0.04 | [4] 0.028 | [5] 0.069 | [6] 0.064 | [7] -0.013 | [8] -0.044 | [9] 0.027 | [10] -0.155 | [11] -0.097 | [12] 0.003 | [13] 0.051 | [14] 0.089 | [15] -0.013 | [16] -0.031 | [17] 0.063 | [18] 0.092 | [19] -0.139
active: [20] -0.387

GAK (UniProt O14976)
UniProt O14976, sequence (O14976 whole entry, looked up): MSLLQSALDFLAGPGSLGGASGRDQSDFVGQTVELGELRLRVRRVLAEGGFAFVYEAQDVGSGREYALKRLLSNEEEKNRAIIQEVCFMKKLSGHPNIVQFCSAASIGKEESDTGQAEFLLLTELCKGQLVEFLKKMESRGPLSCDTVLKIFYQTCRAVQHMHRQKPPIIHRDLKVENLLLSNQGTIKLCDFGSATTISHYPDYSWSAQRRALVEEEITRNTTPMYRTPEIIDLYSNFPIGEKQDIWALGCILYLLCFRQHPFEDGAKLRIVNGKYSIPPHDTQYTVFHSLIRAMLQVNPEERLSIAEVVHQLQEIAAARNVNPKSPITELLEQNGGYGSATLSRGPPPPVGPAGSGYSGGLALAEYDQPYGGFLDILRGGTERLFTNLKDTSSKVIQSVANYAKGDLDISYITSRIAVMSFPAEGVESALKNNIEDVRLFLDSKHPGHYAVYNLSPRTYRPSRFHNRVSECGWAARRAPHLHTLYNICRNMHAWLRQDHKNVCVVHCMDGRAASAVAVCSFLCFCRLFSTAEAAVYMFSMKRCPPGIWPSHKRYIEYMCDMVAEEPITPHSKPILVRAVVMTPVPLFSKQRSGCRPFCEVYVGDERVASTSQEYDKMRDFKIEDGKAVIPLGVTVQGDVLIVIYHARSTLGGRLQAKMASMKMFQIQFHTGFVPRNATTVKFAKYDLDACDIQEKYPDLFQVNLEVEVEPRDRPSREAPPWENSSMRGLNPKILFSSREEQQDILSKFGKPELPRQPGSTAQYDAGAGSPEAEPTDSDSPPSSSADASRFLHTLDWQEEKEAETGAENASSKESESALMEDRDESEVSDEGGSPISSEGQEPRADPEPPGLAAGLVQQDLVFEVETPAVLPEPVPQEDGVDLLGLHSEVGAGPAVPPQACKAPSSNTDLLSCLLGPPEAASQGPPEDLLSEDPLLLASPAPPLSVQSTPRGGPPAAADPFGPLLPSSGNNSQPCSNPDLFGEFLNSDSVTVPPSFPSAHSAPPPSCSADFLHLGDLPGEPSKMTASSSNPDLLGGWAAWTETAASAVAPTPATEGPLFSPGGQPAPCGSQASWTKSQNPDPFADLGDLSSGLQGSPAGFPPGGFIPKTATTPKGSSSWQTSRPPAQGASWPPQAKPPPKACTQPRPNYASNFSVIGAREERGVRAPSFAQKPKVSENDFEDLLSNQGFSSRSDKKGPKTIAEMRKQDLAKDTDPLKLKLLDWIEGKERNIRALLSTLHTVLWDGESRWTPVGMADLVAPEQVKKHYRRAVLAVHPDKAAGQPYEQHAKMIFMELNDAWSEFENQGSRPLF
inactive: [1] 0.64 | [2] -0.78 | [3] -0.133 | [4] -0.821 | [5] 0.527 | [7] 0.639 | [8] 0.955 | [9] 1.08 | [10] -0.265 | [11] -0.222 | [13] 1.15 | [14] 1.13 | [15] -0.015 | [16] -0.81 | [17] 0.084 | [18] 0.344 | [19] -0.213 | [20] -0.187

HNRNPUL1 (UniProt M0R247)
inactive: [1] -0.032 | [2] -0.317 | [4] -0.513 | [5] 0.545 | [8] -0.419 | [9] 0.471 | [10] 0.051 | [11] 0.041 | [13] -0.259 | [16] 0.121 | [18] -0.025 | [19] 0.031 | [20] 0.008

FAT2 (UniProt Q9NYQ8)
inactive: [1] 0.115 | [3] 0.26 | [4] -0.098 | [6] 0.096 | [7] 0 | [9] -0.166 | [10] 0.186 | [11] 0.103 | [12] 0.107 | [14] 0.182 | [15] -0.149 | [16] -0.002 | [17] 0.225 | [18] 0.051 | [20] 0.132

HSPA8 (UniProt E9PN89)
inactive: [1] 0.051 | [2] -0.193 | [3] -0.191 | [4] -0.061 | [5] 0.358 | [6] 0.06 | [8] -0.133 | [9] 0.267 | [10] -0.027 | [11] -0.032 | [12] -0.069 | [13] -0.145 | [15] 0.127 | [16] 0.085 | [18] -0.004 | [19] 0.07 | [20] 0.043

FCHO1 (UniProt O14526)
active: [13] -0.593
inactive: [1] 0.065 | [2] 0.104 | [3] -0.032 | [4] -0.011 | [5] 0.07 | [7] -0.144 | [8] -0.061 | [9] -0.005 | [10] -0.029 | [11] -0.114 | [14] -0.081 | [15] -0.073 | [16] 0.045 | [17] 0.191 | [18] 0.05 | [19] 0.094 | [20] -0.011

FRA10AC1 isoform 3 (UniProt Q70Z53)
UniProt Q70Z53, sequence (Q70Z53 whole entry, looked up): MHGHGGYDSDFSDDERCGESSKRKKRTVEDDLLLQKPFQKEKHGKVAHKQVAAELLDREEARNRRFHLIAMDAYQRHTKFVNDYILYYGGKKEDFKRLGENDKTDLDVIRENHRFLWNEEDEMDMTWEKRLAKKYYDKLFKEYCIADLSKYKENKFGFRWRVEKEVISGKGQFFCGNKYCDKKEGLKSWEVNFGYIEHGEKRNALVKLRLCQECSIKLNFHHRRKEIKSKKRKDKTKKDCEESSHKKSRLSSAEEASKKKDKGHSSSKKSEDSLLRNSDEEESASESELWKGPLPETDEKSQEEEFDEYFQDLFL
inactive: [1] -0.02 | [2] 0.053 | [3] -0.059 | [4] -0.12 | [5] -0.305 | [6] 0.033 | [8] -0.154 | [9] -0.067 | [10] 0.126 | [11] 0.005 | [12] -0.014 | [13] 0.024 | [15] -0.024 | [16] 0.169 | [18] 0.001 | [19] -0.03 | [20] -0.201

FGG (UniProt P02679)
UniProt P02679, sequence (P02679 whole entry, looked up): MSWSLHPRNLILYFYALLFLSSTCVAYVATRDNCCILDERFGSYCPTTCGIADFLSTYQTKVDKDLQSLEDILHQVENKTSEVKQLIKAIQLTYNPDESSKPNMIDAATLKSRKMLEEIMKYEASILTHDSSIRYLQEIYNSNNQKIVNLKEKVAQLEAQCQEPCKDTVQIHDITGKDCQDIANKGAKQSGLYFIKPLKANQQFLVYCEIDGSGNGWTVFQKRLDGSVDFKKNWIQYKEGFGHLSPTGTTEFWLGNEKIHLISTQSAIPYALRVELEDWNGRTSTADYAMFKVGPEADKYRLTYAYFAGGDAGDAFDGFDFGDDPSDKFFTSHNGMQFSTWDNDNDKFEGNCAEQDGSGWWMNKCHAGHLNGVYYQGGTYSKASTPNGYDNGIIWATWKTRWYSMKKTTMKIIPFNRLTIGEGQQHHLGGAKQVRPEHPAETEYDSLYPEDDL
inactive: [7] -0.05 | [14] -0.048 | [17] 0.231

HS1BP3 (UniProt Q53T59)
inactive: [1] 0.008 | [2] 0.042 | [3] 0 | [4] -0.073 | [5] 0.147 | [6] -0.008 | [7] -0.032 | [8] -0.03 | [11] 0.004 | [12] -0.029 | [13] -0.117 | [14] 0.038 | [15] -0.059 | [16] -0.038 | [17] 0.086 | [18] -0.002 | [19] 0.004

IGF2 isoform 3 (UniProt P01344)
UniProt P01344, sequence (P01344 whole entry, looked up): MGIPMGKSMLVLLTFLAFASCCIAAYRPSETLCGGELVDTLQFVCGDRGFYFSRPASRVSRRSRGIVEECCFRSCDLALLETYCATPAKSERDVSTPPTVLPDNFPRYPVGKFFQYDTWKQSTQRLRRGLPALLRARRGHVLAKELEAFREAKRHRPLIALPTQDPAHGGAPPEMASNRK
inactive: [1] -0.098 | [4] 0.028 | [11] 0.066 | [16] -0.104 | [18] -0.107

FCF1 (UniProt Q9Y324)
active: [20] -1.04
inactive: [3] -0.392 | [7] -0.075 | [9] 0.034 | [10] -0.138 | [11] -0.083 | [14] 0.223 | [15] 0.032 | [17] 0.074 | [18] 0.334

HDAC10 (UniProt Q969S8)
UniProt Q969S8, sequence (Q969S8 whole entry, looked up): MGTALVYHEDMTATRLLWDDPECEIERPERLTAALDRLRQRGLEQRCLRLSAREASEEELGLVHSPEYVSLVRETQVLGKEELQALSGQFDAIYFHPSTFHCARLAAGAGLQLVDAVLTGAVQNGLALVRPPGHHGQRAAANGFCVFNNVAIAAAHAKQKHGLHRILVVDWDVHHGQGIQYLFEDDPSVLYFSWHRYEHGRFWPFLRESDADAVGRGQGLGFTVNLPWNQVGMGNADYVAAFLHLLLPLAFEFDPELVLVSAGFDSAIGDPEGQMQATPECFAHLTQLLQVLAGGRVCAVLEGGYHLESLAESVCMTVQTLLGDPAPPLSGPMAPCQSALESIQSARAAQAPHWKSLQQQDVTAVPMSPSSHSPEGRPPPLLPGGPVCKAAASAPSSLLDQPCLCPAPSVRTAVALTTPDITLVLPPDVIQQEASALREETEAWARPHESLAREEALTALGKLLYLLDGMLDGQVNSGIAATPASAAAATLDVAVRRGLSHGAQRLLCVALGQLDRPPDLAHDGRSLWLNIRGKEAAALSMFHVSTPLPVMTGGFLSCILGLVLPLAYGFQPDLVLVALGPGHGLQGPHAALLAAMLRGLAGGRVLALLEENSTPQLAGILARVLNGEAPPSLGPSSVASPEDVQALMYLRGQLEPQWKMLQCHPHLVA
inactive: [1] 0.065 | [2] -0.067 | [4] 0.038 | [5] -0.277 | [6] 0.066 | [7] 0.045 | [8] -0.072 | [10] 0.333 | [12] -0.01 | [13] 0.137 | [14] 0.006 | [16] -0.124 | [17] -0.026 | [19] 0.037 | [20] -0.287
active: [9] -0.729

GSE1 (UniProt Q14687)
inactive: [6] -0.269 | [7] -0.048 | [12] 0.057 | [14] -0.065 | [17] 0.003 | [19] 0.044

GBA2 (UniProt Q9HCG7)
inactive: [1] 0.063 | [2] 0.095 | [3] 0.04 | [4] 0.01 | [5] 0.033 | [6] -0.023 | [8] 0.028 | [9] 0.034 | [10] 0.104 | [11] -0.082 | [12] -0.027 | [13] -0.073 | [15] 0.048 | [16] 0.326 | [18] 0.121 | [19] 0.003 | [20] -0.003

FIZ1 (UniProt Q96SL8)
UniProt Q96SL8, sequence (Q96SL8 whole entry, looked up): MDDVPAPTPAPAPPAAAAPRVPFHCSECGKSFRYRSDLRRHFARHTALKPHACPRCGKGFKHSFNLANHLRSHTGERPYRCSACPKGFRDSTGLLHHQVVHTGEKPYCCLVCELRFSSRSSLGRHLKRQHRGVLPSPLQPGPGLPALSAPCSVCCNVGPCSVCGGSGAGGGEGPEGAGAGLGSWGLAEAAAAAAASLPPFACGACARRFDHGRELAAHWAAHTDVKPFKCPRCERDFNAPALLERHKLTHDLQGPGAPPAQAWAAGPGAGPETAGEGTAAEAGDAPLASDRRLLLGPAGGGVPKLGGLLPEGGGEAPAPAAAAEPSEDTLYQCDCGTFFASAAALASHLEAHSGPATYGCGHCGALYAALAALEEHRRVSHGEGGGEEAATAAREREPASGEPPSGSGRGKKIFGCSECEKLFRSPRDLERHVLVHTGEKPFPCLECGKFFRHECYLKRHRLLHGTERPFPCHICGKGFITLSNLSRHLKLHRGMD
inactive: [3] -0.272 | [11] -0.14 | [15] 0.017 | [18] 0.123 | [19] 0.121

HSPA2 (UniProt P54652)
active: [16] -0.441
inactive: [1] 0.623 | [2] -0.047 | [4] -0.182 | [5] 0.022 | [6] 0.058 | [7] -0.095 | [8] 0.192 | [11] 0.008 | [12] -0.006 | [13] -0.28 | [14] 0.01 | [17] 0.041 | [18] 0.05 | [19] 0.023
